Bioassay records: PubChem, National Center for Advancing Translational Sciences (NCATS)
HPGD inh – blocks human HPGD enzyme activity; hit rate 4.3% among 150,000; Potency, µM, actives largely listed as inhibitors; purified HPGD, NADH fluorescence kinetic, PGE2 substrate; active means well fitted inhibition curve with a large enough effect, not every such curve was filed as active; inconclusive means small, poorly fitted or top-dose-only effect, or another doubt; inactive means no such curve, though single readings can be large or run the other way
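20 nM HPGD preincubated 15 min at room temperature with compound in 50 mM Tris-HCl pH 8, 0.01% Tween 20. Started with 1 mM NAD+ and 30 uM prostaglandin E2; NADH fluorescence (360/450 nm) read 5 times over 30-s intervals, last minus first.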
Tau FP inhib – tau fibrillization inhibition (FP); P10636; K18 P301L tau heparin fibrillization, Alexa594 FP, 6 h; Potency, µM (doses to about 57.7 µM), usual class: inhibitors; hit rate 0.39% among 280,000; AID 1468; further: nearly all actives have a fitted effect of over 55% in size
Target sequence (P10636 561-689 P618L limits assumed): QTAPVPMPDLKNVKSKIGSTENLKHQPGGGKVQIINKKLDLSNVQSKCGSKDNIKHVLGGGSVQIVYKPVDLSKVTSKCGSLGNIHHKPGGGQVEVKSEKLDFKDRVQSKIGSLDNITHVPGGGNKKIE
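Compound effects on tau fibrillization are measured by Alexa 594 fluorescence polarization (ex 555, em 632 nm). K18 P301L tau is used at 15 uM with 0.24 uM labeled tracer, and 20 uM heparin induces aggregation over 6 hr at 37 C.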
Tau fibril ThT – inhibitors of human tau fibril formation, thioflavin T binding; P10636; recombinant tau K18 P301L, heparin-induced fibrillization, ThT fluorescence; Potency, µM (titrated, usually from 57.4 µM), most hits filed as inhibitors; hit rate 2.1% among 270,000; AID 1460; further: nearly all actives have a fitted effect of over 55% in size
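In this qHTS, human K18 P301L tau is incubated with compound and heparin for 6 hr at 37 C, and Thioflavin T fluorescence then reports fibril load.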
ALDH1A1 inh – ALDH1A1 (human) enzyme inhibition. P00352. Purified ALDH1A1, NADH fluorescence, propionaldehyde substrate. Potency, µM (series often up to 75.3 µM), usual class: inhibitors. hit rate 7.3% among 220,000. AID 1030; active means well fitted inhibition curve with a large enough effect, not every such curve was filed as active; inconclusive means small, poorly fitted or top-dose-only effect, or another doubt; inactive means no such curve, though single readings can be large or run the other way
Tau fluor counter – counter-screen for tau fibril formation inhibitors | tau K18 P301L Alexa594 fluorescence, heparin fibrillization | Potency, µM (titrated, usually from 57.7 µM) | hit rate 0.93% among 280,000 | AID 1463; further: nearly all actives have a fitted effect of over 55% in size
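Human tau K18 P301L (15 uM unlabeled, 0.24 uM Alexa 594-labeled) in 100 mM sodium acetate pH 7 with 20 uM heparin, 6 hr at 37 C. ThT 30 uM added, 1 hr ambient; Alexa 594 FP and total fluorescence read at 555/632 nm.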
JMJD2E inh – inhibitors of human JMJD2E histone demethylase. B2RXH2. JMJD2E catalytic domain, FDH-coupled NADH fluorescence (FDH is formaldehyde dehydrogenase). Potency, µM (titrated, usually from 57.1 µM), hits mostly inhibitors. hit rate 1.6% among 230,000. AID 2147; active means well fitted inhibition curve with a large enough effect, not every such curve was filed as active; inconclusive means small, poorly fitted or top-dose-only effect, or another doubt; inactive means no such curve, though single readings can be large or run the other way; further: nearly all actives have a fitted effect of over 50% in size
Target sequence (B2RXH2 1-337 limits assumed): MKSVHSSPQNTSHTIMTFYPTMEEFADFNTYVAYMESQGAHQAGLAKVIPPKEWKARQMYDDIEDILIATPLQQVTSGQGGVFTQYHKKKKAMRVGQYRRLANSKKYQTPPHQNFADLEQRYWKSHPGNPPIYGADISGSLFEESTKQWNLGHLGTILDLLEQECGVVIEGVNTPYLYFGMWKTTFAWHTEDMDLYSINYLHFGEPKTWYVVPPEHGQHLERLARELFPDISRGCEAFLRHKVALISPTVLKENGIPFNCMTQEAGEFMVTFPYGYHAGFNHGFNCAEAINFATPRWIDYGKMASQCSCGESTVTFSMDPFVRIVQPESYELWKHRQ
Of the large screens only hits and unclear results are named; the others gave an inactive call; ! = not confirmed by another sample; [ ] = remark or other dose. Most compounds without a hit are left out; they make up all but 9.9% or so of the library. Unless noted, the call rests on the fitted dose curve; in most records, active means well fitted curve in the direction sought with a large enough effect; inconclusive means small, poorly fitted or top-dose-only effect, or another doubt; inactive means no such curve, though single readings can be large; an effect the other way counts as inactive or inconclusive.

COC(=O)c1ccc(N)cc1O	none
COCCn1c(=S)[nH]c2cc(C(=O)NCC3CCCO3)ccc2c1=O (centres undefined)	ALDH1A1 inh 15.8µM
C=C1CCC[C@]2(C)C[C@H]3OC(=O)[C@H](CNCCc4ccccc4OC)C3CC12 (some centres undefined)	ALDH1A1 inh 8.9µM
COc1ccc(N2CC(C(=O)N/N=C/c3cc([N+](=O)[O-])ccc3O)CC2=O)cc1 (centres undefined)	Tau fibril ThT inconclusive, ALDH1A1 inh inconclusive, JMJD2E inh 25.1µM (no result: HPGD inh)
CCOc1ccc(OCCCCOc2ccccc2C(C)=O)cc1	Tau fibril ThT inconclusive
c1ccc2c(c1)CC(N1CCN(c3cccc4c3OCCO4)CC1)C2	ALDH1A1 inh 22.4µM
Cc1ccc(/C=C2\Sc3ccccc3C2=O)s1	Tau fibril ThT 3.2µM
O=C1N[C@@H](Cc2ccccc2)C(=O)N2CCCC12 (some centres undefined)	none (no result: JMJD2E inh)
CCN(CC)c1ccc(N=Nc2ncn[nH]2)cc1	Tau fibril ThT 12.6µM, JMJD2E inh 14.1µM (no result: HPGD inh)
Cc1cc2oc(=O)cc(Cn3ncc(Cl)c(Cl)c3=O)c2cc1Cl	Tau FP inhib inconclusive, Tau fibril ThT inconclusive, ALDH1A1 inh 0.079µM (no result: HPGD inh)
CSc1ccc(CCNC(=O)Cn2ncn3c(cc4ccccc43)c2=O)cc1	none (no result: HPGD inh, ALDH1A1 inh, JMJD2E inh)
COc1cc(OC)c(Nc2cc(C)nc3nc(C)nn23)cc1Cl	none
CCOC(=O)N1CCN(CCC(=O)c2ccc(OC)cc2)CC1	Tau fibril ThT inconclusive, ALDH1A1 inh 0.71µM (no result: HPGD inh)
CCCCC1=CC2=C(c3ccco3)C(=O)C(C)(OC(=O)c3ccc(OC)cc3)C(=O)C2=CN1Cc1ccco1 (centres undefined)	Tau fibril ThT 8.9µM!, ALDH1A1 inh inconclusive, JMJD2E inh 13µM!
CCOC(=O)c1cc(C#N)c(N2CCN(C(=O)c3ccccc3)CC2)nc1C(F)(F)F	ALDH1A1 inh 12.6µM (no result: HPGD inh)
Nc1cc([N+](=O)[O-])ccc1Nc1ccc(O)cc1	Tau FP inhib inconclusive, Tau fibril ThT 12.6µM, Tau fluor counter 20µM[quencher], JMJD2E inh inconclusive (no result: HPGD inh, ALDH1A1 inh)
Cc1ccc(/C=C2/NC(=O)N(Cc3ccccc3F)C2=O)s1	ALDH1A1 inh inconclusive, JMJD2E inh inconclusive (no result: HPGD inh)
COc1ccc(-c2cc(C(=O)Nc3cc(C(F)(F)F)ccc3Cl)no2)cc1	none (no result: HPGD inh, ALDH1A1 inh, JMJD2E inh)
O=C(CN1C(=O)C2C3CCC(C3)C2C1=O)OCC(=O)c1cccc([N+](=O)[O-])c1 (centres undefined)	none
O=C(Oc1ccnc2cc(Cl)ccc12)N1CCCCCC1	HPGD inh 32µM, Tau fibril ThT inconclusive, ALDH1A1 inh 5µM
CCOc1ccc(C(=O)NCC2CCCO2)cc1 (centres undefined)	HPGD inh 16µM
COc1ccc(-n2c(SCC(=O)c3ccc(Cl)cc3)nc3c([nH]c4ccccc43)c2=O)cc1	none (no result: HPGD inh, ALDH1A1 inh, JMJD2E inh)
C/C(N)=C(/C#N)C(=O)COC(=O)c1cc(C)n(-c2ccc(F)cc2)c1C	ALDH1A1 inh 12.6µM
O=C(NCc1ccccc1)c1c[nH]c2ccc(S(=O)(=O)Nc3ccc4c(c3)OCCO4)cc2c1=O	Tau FP inhib inconclusive, ALDH1A1 inh inconclusive, Tau fluor counter 10µM[quencher]
O=C(CSc1nc2ccccc2o1)N1CCN(C(=O)c2ccco2)CC1	ALDH1A1 inh 13µM
O=C(Oc1ccc2c(=O)c(Oc3ccc4ccccc4c3)coc2c1)c1cccnc1	JMJD2E inh inconclusive
O=C(CCCn1c(=S)[nH]c2ccc(Br)cc2c1=O)NCC1CCCO1 (centres undefined)	HPGD inh 7.08µM, ALDH1A1 inh 1.41µM
COc1ccc(C(=O)/C=C/c2ccccc2)cc1	Tau fibril ThT inconclusive, ALDH1A1 inh 18µM
COc1ccc(C(=O)COC(=O)CCN2C(=O)C3C4CC(C(Br)C4Br)C3C2=O)cc1 (centres undefined)	none
O=C(Nc1ccccc1C(=O)OCc1cc(=O)n2nc(C3CC3)sc2n1)c1cccc(F)c1	none (no result: HPGD inh, ALDH1A1 inh, JMJD2E inh)
[O][C@H]1[C@@H](O)[C@@H](CO)O[C@@H](O[C@@H]2[C@@H]3OC[C@H]2O[C@H](O[C@@H]2[C@@H](O)[C@H](C[C@@H]4[C@@H]5OC[C@H]4O[CH][C@@H]5O)O[C@H](CO)[C@@H]2OS(=O)(=O)O)[C@@H]3OS(=O)(=O)O)[C@@H]1O	none (no result: JMJD2E inh)
CCOc1cc(/C=C2\N=C(SCC)SC2=O)cc([N+](=O)[O-])c1OC(C)=O	HPGD inh 13µM, Tau fibril ThT 4µM, ALDH1A1 inh 32µM, Tau fluor counter inconclusive
